Compounds with a hit are over-represented: about 19% of the library has one in this group of screens.
IL1B secr inh = blocks inflammasome-driven IL-1 beta release. 360,000 tested, 4.7% active. THP-1 LPS/ATP IL-1B secretion, AlphaLISA, 16 h; stronger effect = lower value. activity change, % at 57.5 µM; in the data active = activity change below about -50%; inconclusive = mostly about -30% to -49%; also: % is scaled to controls: 0 for no effect and ±100 for the full control effect
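Secreted IL-1B measured by AlphaLISA bead assay after 16 h compound exposure of THP-1 cells; compounds (final up to 57.5 uM) added 1 h before LPS (250 ng/mL) and ATP (1.25 mM) stimulation; lower signal means less secretion.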
HepG2 tox = counter-screen for TGF-b inhibitors: cytotoxicity in HepG2 cells | 410,000 tested, 0.76% active | Potency, µM (top dose mostly 46.1 µM), for the others: top-dose activity change, negative = cytotoxicity, hits mostly cytotoxic | HepG2 CAGA-GFP viability, ATP luminescence, 18 h; also: potency is read from the fitted curve at half-maximal effect
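HepG2 CAGA-GFP cells (1000/well, DMEM with 1% FBS) received compound, then TGF-beta at 500 pg/mL final, and were incubated 18 hours at 37 degrees C. Viability was read by CellTiter-Glo luminescence. Media-only wells were set as complete cell-killing and DMSO as no toxicity.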
S-ASM inh = inhibitors of human secretory acid sphingomyelinase. P17405. placental ASM, HMU-PC fluorogenic substrate, 60 min. Potency, µM (highest dose often 57.5 µM), without a hit: top-dose activity change, negative = inhibition, most hits filed as inhibitors. 340,000 tested, 0.006% active. AID 504937; also: potency is read from the fitted curve at half-maximal effect
Target sequence (P17405 47-631 limits assumed): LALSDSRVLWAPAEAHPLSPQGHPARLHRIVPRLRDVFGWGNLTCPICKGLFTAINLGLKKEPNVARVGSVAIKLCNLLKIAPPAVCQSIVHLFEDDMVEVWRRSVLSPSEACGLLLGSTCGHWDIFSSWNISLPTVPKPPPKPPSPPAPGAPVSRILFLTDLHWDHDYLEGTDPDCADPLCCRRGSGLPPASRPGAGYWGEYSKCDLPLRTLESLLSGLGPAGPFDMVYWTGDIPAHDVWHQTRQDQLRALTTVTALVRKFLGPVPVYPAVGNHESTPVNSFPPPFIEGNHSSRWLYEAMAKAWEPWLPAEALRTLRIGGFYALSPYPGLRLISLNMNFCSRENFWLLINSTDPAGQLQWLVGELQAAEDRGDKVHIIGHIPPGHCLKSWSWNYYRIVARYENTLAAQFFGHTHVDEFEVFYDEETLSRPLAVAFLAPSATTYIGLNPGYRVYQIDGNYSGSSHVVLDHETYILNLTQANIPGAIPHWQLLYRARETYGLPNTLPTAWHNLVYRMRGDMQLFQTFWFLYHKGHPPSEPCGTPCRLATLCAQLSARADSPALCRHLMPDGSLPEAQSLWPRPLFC
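Fluorescence read-out (Ex 386 nm, Em 447 nm) after stopping the reaction at pH 10. Enzyme: ASM from human placenta; substrate HMU-PC0, 9 uM final; 60 min, 37 °C. Compound preincubation 10 min, ambient temperature.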
TDP1 cell CPT = DT40-hTDP1 cell growth loss with CPT. chicken DT40 Tdp1-/-;hTDP1 cells + 20 nM CPT, ATP luminescence, 48 h. Potency, µM (top dose mostly 46.2 µM), inactives show at the highest dose activity change, negative = growth inhibition, usual class: inhibitors. 420,000 tested, 12% active. AID 686979; also: potency is read from the fitted curve at half-maximal effect; % is scaled to controls: 0 for no effect and ±100 for the full control effect; nearly all actives have a fitted effect of over 55% in size
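Chicken DT40 Tdp1-/- cells stably complemented with human TDP1 were seeded at 400 cells/well in medium containing 20 nM camptothecin, exposed to pin-transferred compounds, and grown at 37 °C for at least 48 hr. Viability was read as ATP luminescence.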
TDP1 cell noCPT = qHTS for Inhibitors of human tyrosyl-DNA phosphodiesterase 1 (TDP1): qHTS in cells in absence of CPT. DT40 Tdp1-/- hTDP1 cells, no CPT, ATP luminescence, 48 h. Potency, µM (series often up to 46.2 µM), without a hit: at the highest dose activity change, negative = growth inhibition, hits mostly inhibitors. 420,000 tested, 15% active. AID 686978, 2013; also: potency is read from the fitted curve at half-maximal effect; % is scaled to controls: 0 for no effect and ±100 for the full control effect; nearly all actives have a fitted effect of over 55% in size
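Seeded 400 DT40-hTDP1 cells/well (vehicle DMSO, no 20 nM CPT); pinned compounds; ≥48 hr at 37 °C; CellTiter-Glo luminescence as viability measure.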
TGFb inhibitor = blocks TGF-b signaling; Potency, µM (highest dose often 46.1 µM), for inactives: top-dose activity, negative = inhibition, most hits filed as inhibitors; HepG2 CAGA-GFP TGF-b/SMAD3 reporter, GFP fluorescence, 18 h; TGF-beta stimulated, 500 pg/mL final; 410,000 tested, 1.2% active; also: potency is read from the fitted curve at half-maximal effect; % is scaled to controls: 0 for no effect and ±100 for the full control effect; nearly all actives have a fitted effect of over 65% in size
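GFP signal (ex488/em500-530) from TGF-beta-stimulated HEPG2 CAGA-GFP cells, 500 pg/mL final, 18 h at 37 degrees C in DMEM plus 1% FBS, normalized to unstimulated and DMSO-stimulated controls.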
* marks the source's active call; other numbers are inactive results; u = inconclusive; x = not tested or not shown; ! = not confirmed by another sample; [ ] = remark or other dose. Unless noted, calls follow the shape of the dose curve; as a rule, active = well fitted curve in the direction sought with a large enough effect; inconclusive = small, poorly fitted or top-dose-only effect, or another doubt; inactive = no such curve, though single readings can be large; an effect the other way counts as inactive or inconclusive.

SMILES	IL1B secr inh	HepG2 tox	S-ASM inh	TDP1 cell CPT	TDP1 cell noCPT	TGFb inhibitor
Cc1cccc(OCCCn2c(CCNC(=O)C3CCCCC3)nc3ccccc32)c1	x	-70%	x	13µM*	12µM*	22µM*
CCOc1ccc(/C=N/NC(=O)Cc2cccs2)cc1	x	-10%	4%	4%	-15%	-12%
Cc1cc(NCCCN2CCOCC2)n2ncc(-c3ccccc3)c2n1	-5	-24%	14%	u	u	u
CCOc1ccc(NC(=S)Nc2cc(OC)c(Cl)cc2OC)cc1	11	1%	-6%	15µM*	u	u
Cc1nc(Cc2nnc(SC(C)C(=O)N3c4ccccc4NC(=O)C3(C)C)o2)cs1 (stereo unspecified)	9	1%	3%	-20%	u	-4%
Cc1ccc2cc(NC(=O)c3ccccc3C)ccc2n1	2	-16%	2%	-16%	1%	0%
O=C(Cc1cccs1)N/N=C/C(Cl)=C/c1ccccc1	4	-27%	-1%	-16%	-14%	-26%
Cc1ccccc1OCCC(=O)OCC(=O)Nc1ccc(N2CCOCC2)cc1	-62*	-13%	2%	16µM*	u	-2%
Cc1ccc(NC(=O)CNc2ccccc2CN(C)C2CCCCC2)cc1	-19	-48%	-7%	u	u	u
Cc1ccc(-c2nc3ccsc3c(=O)[nH]2)cc1	40	-2%	-2%	-7%	-9%	12%
CCCN(C(=O)c1ccc2c(SCC(=O)O)c3c(nc2c1)CCC3)c1cccc(C)c1	12	1%	6%	14%	9%	0%
COc1cccc(N2CCN(C(=O)Cn3cnc4onc(-c5ccc(F)cc5)c4c3=O)CC2)c1	x	-4%	x	23µM*	21µM*	u
COc1ccc(-c2cc(C(=O)N3CCCC3)c3ccccc3n2)cc1	0	-7%	46%	3%	6%	7%
Cc1ccccc1OCC(=O)NCC(c1cccs1)N1CCOCC1 (stereo unspecified)	24	-5%	3%	u	u	u
COc1ccc(/C=C2/SC(=S)N(NS(=O)(=O)c3ccc(C)cc3)C2=O)cc1	-56*	-21%	-24%	-19%	-14%	-18%
CCc1ccc(-n2cc(-c3ccc(F)cc3)[n+]3c2SCCC3)cc1	-91*	-36%	5%	4.6µM*	1.8µM*	-15%
O=C(c1cc2cc(Br)ccc2o1)N1CCN(c2ccccc2)CC1	3	-1%	-2%	-2%	u	-7%
N#Cc1c(N2CCN(c3ccc([N+](=O)[O-])cc3)CC2)[n+](=O)c2ccc(Cl)cc2n1[O-]	-2	-9%	-10%	0.46µM*	1.2µM*	-12%
Cc1ccccc1-c1noc(CSc2nc(-c3ccc(F)cc3)cc(=O)[nH]2)n1	x	-12%	x	-16%	0%	-5%
COc1cc2c(cc1OC)Cc1cc(OC)c(OC)cc1Cc1cc(OC)c(OC)cc1C2	x	x	x	-29%	-22%	x
CC(C)(C)OC(=O)N(CCc1ccccc1)Cc1ccccc1OCc1cccc(NC(=O)C2CC2)c1	-8	-4%	-8%	u	u	-19%
CN(C)c1ccc(NS(=O)(=O)c2ccc(-c3csnn3)cc2)cc1	-5	-29%	-2%	u	13µM*	-21%
CCOC(=O)C(CC)Sc1ccc2nnc(-c3cccnc3)n2n1 (stereo unspecified)	27	-7%	2%	14µM*!	u	-1%
CC1CCN(CCCNC(=O)CN2C(=O)CSc3ccc(S(=O)(=O)N4CCC(C)CC4)cc32)CC1	u	-24%	-13%	u	15µM*	u
C=CCC[C@H](Cc1ccc(F)cc1)C(=O)OC[C@@H](NC(=O)[C@@H](CC=C)CC(=O)N(CCO)Cc1ccccc1)C(C)(C)C	u	-6%	-4%	26µM*	u	u
SMILES	IL1B secr inh	HepG2 tox	S-ASM inh	TDP1 cell CPT	TDP1 cell noCPT	TGFb inhibitor
COc1ccc(N/N=C(/C(N)=O)C2=NC(C)(C)Cc3ccccc32)cc1	-17	1%	-22%	16µM*	16µM*	-4%
COc1ccc(/C=N/Nc2ccc([N+](=O)[O-])cc2)cc1O	-66*	-27%	-13%	u	u	u
O=C(NC(c1ccc(F)cc1)c1ccc2ccccc2n1)C1CCN(CCOc2ccc(Cl)cc2Cl)CC1 (stereo unspecified)	u	11µM*	x	16µM*	u	u
CN(C(=O)c1cccc(NC(=O)Cc2ccc(NC(=O)C3CCN(C(=O)C4CCCC4)CC3)cc2)c1)C1CC1	-16	6%	0%	u	u	-10%
CCCN(Cc1cc2cc(C)ccc2[nH]c1=O)C(=O)c1cccc(OC)c1	u	-3%	-2%	u	u	7%
O=C1c2ccccc2C(=O)N1/N=C/c1ccc(O)c(O)c1O	-1	1%	-6%	4.1µM*	u	5%
c1ccc(Cc2c(C3CCCCC3)nc3c4ccccc4ccn23)cc1	26	x	x	u	12µM*	x
CCOC(=O)c1c(NC(=O)COC(=O)c2ccc([N+](=O)[O-])cc2)sc(C(=O)N(C)C)c1C	-5	0%	-9%	17%	-3%	0%
Cc1ccc(S(=O)(=O)N(C)C)cc1NC(=O)C(C)OC(=O)CC1CC2CCC1C2 (stereo unspecified)	-12	-98%	x	u	u	u
Clc1ccc(-c2ccc(SCc3ccccn3)nn2)cc1	-7	1%	-1%	u	-18%	-18%
CC1CCCCN1C(=O)C1CCCCN1S(=O)(=O)c1cccc([N+](=O)[O-])c1 (stereo unspecified)	14	2%	-2%	u	-29%	6%
O=C(NCCN1CCN(c2ccccc2)CC1)c1cccn2c(=O)c3ccccc3nc12	-2	3%	27%	u	18µM*	0%
CCCCN(CC)Cc1ccc(CNC(=S)Nc2cccc(F)c2)o1	-16	-18%	0%	u	23µM*	-16%
c1ccc(C[C@H]2CN=C(Nc3ccccc3)N2CC2CCCCC2)cc1	u	-27%	-8%	16µM*	u	-5%
Cc1cccc(NC(=O)CSc2nc3ccc(NC(=O)c4ccco4)cc3s2)c1	x	-20%	x	10µM*	2.6µM*	-29%

Screens (PubChem BioAssay)
